In PubChem BioAssay:
“And” between values parts separate entries of the source, which are not always exact repeats. Equal entries are not always repeated. Inconclusive results are not listed. The source made the active and inactive calls.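 How the source made its calls, unless noted: active means normalized viability below 100% at a tested concentration; inactive means the rest.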

Columns and labels:
[1] = P. berghei load reduction in hepatocytes – cell-based, HepG2, luciferase luminescence, HepG2 viability, primary screen (AID 624349; in the data active means parasite load remaining mostly below about 12%, no sharp cut-off; inactive means mostly above about 10%;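 further: 100% = mean of DMSO negative control wells on the same plate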); conditions: P. berghei liver stage in HepG2, luciferase luminescence, concentration not given here; parasite load remaining: stronger effect = lower value; viability: measured here: HepG2 viability without parasites
[2] = viability loss in pontine glioma line – cell-based, SU-DIPG-XVII, MIPE5.0, CellTiter-Glo, qHTS, dose response (AID 1347060; cut-off not given, nearly all actives have AC50 up to about 26 µM;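 on AC50: cells exposed to compound for 48 hours before viability readout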); conditions: CellTiter-Glo ATP luminescence
[3] = viability loss in pontine glioma line – cell-based, JHH-DIPG-1, MIPE4.0, CellTiter-Glo, qHTS, dose response (AID 1347062; cut-off not given, nearly all actives have AC50 up to about 27 µM;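 on AC50: cells exposed to compound for two days before readout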); conditions: JHH-DIPG-1 viability, CellTiter-Glo ATP luminescence
[4] = viability loss in pontine glioma line – cell-based, SU-DIPG-IV, MIPE4.0, CellTiter-Glo, qHTS, dose response (AID 1347063; cut-off not given, nearly all actives have AC50 up to about 30 µM;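 further: compound exposure lasted 48 hours before the viability readout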); conditions: CellTiter-Glo ATP luminescence
[5] = viability loss in pontine glioma line – cell-based, SU-DIPG-XIII, MIPE5.0, CellTiter-Glo, qHTS, dose response (AID 1347064; cut-off not given, nearly all actives have AC50 up to about 23 µM;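 on AC50: cells exposed to compound for 48 hours before the viability read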); conditions: CellTiter-Glo ATP luminescence
[6] = viability loss in pontine glioma line – cell-based, SU-DIPG-XXV, MIPE5.0, CellTiter-Glo, qHTS, dose response (AID 1347065; cut-off not given, nearly all actives have AC50 up to about 26 µM;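 further: cells exposed to compound for 48 hours before ATP readout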); conditions: CellTiter-Glo ATP luminescence
[7] = JHH-DIPG-1 glioma cell viability, MIPE5.0 library, CellTiter-Glo luminescence, qHTS (AID 1347067; cut-off not given, nearly all actives have AC50 up to about 26 µM;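 further: cells exposed to compound for 48 hours before readout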); conditions: JHH-DIPG-1 glioma viability, CellTiter-Glo ATP luminescence
[8] = growth inhibition of DIPG cells – cell-based, MIPE5.0 library, qHTS (AID 1347068; cut-off not given, nearly all actives have IC50 up to about 30 µM;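 on IC50: cells exposed to compound for 48 hours before viability readout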); conditions: SU-DIPG-XXV viability
[9] = viability loss with induced miR-34 in A549 – imaging, A549 dox-inducible miR-34, nuclei and caspase counts, primary screen (AID 1347080;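 active means compounds whose cell count with miR-34 switched on is under 0.7 times the count with it off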); conditions: A549 miR-34 inducible, Hoechst nuclei count, 48 h
[10] = growth inhibition of DIPG cells – cell-based, MIPE4.0 library, CellTiter-Glo luminescence, qHTS (AID 1347066; cut-off not given, nearly all actives have AC50 up to about 30 µM;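 further: cells exposed to compound for 48 hours before readout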); conditions: SU-DIPG-VI viability, CellTiter-Glo ATP luminescence
[11] = compounds altering HSF1 focus formation in cells – imaging, Selleck Cancer Library (AID 1347162; in the data active means plate-normalised HSF1 focus index below about 0.46); conditions: human cells, HSF1 nuclear foci imaging, at 10 µM; SSMD: measured here: HSF1 foci SSMD mean; cell count: measured here: cell number; plate-normalised HSF1 focus index: stronger effect = lower value
[12] = drug combination growth inhibition, ovarian cancer – cell-based, oncology-focused library, rucaparib conditional, profiling panel (AID 1508598); conditions: patient-derived ovarian cancer cells, CellTiter-Glo viability, 144 h, stronger effect = lower value

O=C1NC(=O)/C(=C/c2ccc3c(c2)OC(F)(F)O3)S1
9160 and 6280: cell count ([9]; measured here: total cells without miR-34 induction)
93.8%: viability [1]
1.16 and 0.645: fold change ([9]; measured here: relative caspase fold change +Dox/-Dox)
8070 and 5980: cell count ([9]; measured here: total cells with miR-34 induction, stronger effect = lower value)
inactive: parasite load remaining [1] 45.5% | outcome [2] | outcome [3] | outcome [4] | outcome [5] | outcome [6] | outcome [7] | outcome [8] | fold change ([9]; stronger effect = lower value, cell number ratio, induced over uninduced) 0.88 and 0.952

CC[C@@H]1C(=O)N(C)c2cnc(Nc3ccc(C(=O)NC4CCC(N5CCN(CC6CC6)CC5)CC4)cc3OC)nc2N1C(C)C (stereo partly specified)
4.31: SSMD [11]
7310: cell count [11]
active: AC50 [2] 74.2 nM | AC50 [3] 6.62 µM | AC50 [4] 2.35 µM | AC50 [5] 5.9 µM | AC50 [6] 52.5 nM | AC50 [10] 20.9 µM | AC50 [7] 4.17 µM | IC50 [8] 6.61 µM | viability ([12]; at 0.000305 µM, OCI-P5x cells, with rucaparib 20 µM, 100% = cells with rucaparib alone) 97.4% | viability ([12]; at 0.00122 µM, OCI-P5x cells, without rucaparib) 95.9% | viability ([12]; at 0.00488 µM, OCI-C5x cells, with rucaparib 10 µM, 100% = cells with rucaparib alone) 89.2% | viability ([12]; at 0.00488 µM, OCI-C5x cells, without rucaparib) 87.7% | viability ([12]; at 0.00488 µM, OCI-P5x cells, with rucaparib 20 µM, 100% = cells with rucaparib alone) 84.5% | viability ([12]; at 0.00488 µM, OCI-P5x cells, without rucaparib) 26.8% | viability ([12]; at 0.0195 µM, OCI-C5x cells, with rucaparib 10 µM, 100% = cells with rucaparib alone) 51.8% | viability ([12]; at 0.0195 µM, OCI-C5x cells, without rucaparib) 43.7% | viability ([12]; at 0.0195 µM, OCI-P5x cells, with rucaparib 20 µM, 100% = cells with rucaparib alone) 64.2% | viability ([12]; at 0.0195 µM, OCI-P5x cells, without rucaparib) 18.3% | viability ([12]; at 0.0781 µM, OCI-C5x cells, with rucaparib 10 µM, 100% = cells with rucaparib alone) 49.3% | viability ([12]; at 0.0781 µM, OCI-C5x cells, without rucaparib) 32.9% | viability ([12]; at 0.0781 µM, OCI-P5x cells, with rucaparib 20 µM, 100% = cells with rucaparib alone) 67.2% | viability ([12]; at 0.0781 µM, OCI-P5x cells, without rucaparib) 20.5% | viability ([12]; at 0.313 µM, OCI-C5x cells, with rucaparib 10 µM, 100% = cells with rucaparib alone) 41.4% | viability ([12]; at 0.313 µM, OCI-C5x cells, without rucaparib) 36.3% | viability ([12]; at 0.313 µM, OCI-P5x cells, with rucaparib 20 µM, 100% = cells with rucaparib alone) 70.1% | viability ([12]; at 0.313 µM, OCI-P5x cells, without rucaparib) 17.3% | viability ([12]; at 1.25 µM, OCI-C5x cells, with rucaparib 10 µM, 100% = cells with rucaparib alone) 26.6% | viability ([12]; at 1.25 µM, OCI-C5x cells, without rucaparib) 25.2% | viability ([12]; at 1.25 µM, OCI-P5x cells, with rucaparib 20 µM, 100% = cells with rucaparib alone) 9.33% | viability ([12]; at 1.25 µM, OCI-P5x cells, without rucaparib) 13.8% | viability ([12]; at 5 µM, OCI-C5x cells, with rucaparib 10 µM, 100% = cells with rucaparib alone) 4.03% | viability ([12]; at 5 µM, OCI-C5x cells, without rucaparib) 21.5% | viability ([12]; at 5 µM, OCI-P5x cells, with rucaparib 20 µM, 100% = cells with rucaparib alone) 1.64% | viability ([12]; at 5 µM, OCI-P5x cells, without rucaparib) 12.5%
inactive: plate-normalised HSF1 focus index [11] 1.16 | viability ([12]; at 0.000305 µM, OCI-C5x cells, with rucaparib 10 µM, 100% = cells with rucaparib alone) 101% | viability ([12]; at 0.000305 µM, OCI-C5x cells, without rucaparib) 104% | viability ([12]; at 0.000305 µM, OCI-P5x cells, without rucaparib) 102% | viability ([12]; at 0.00122 µM, OCI-C5x cells, with rucaparib 10 µM, 100% = cells with rucaparib alone) 107% | viability ([12]; at 0.00122 µM, OCI-C5x cells, without rucaparib) 102% | viability ([12]; at 0.00122 µM, OCI-P5x cells, with rucaparib 20 µM, 100% = cells with rucaparib alone) 100%
